PINK1 modulator = PINK1 expression modulation | PINK1 immunofluorescence, high-content cytometry, 24 h | Potency, µM (doses to about 76.6 µM), without a hit: at the top dose activation (PINK1 increase), actives largely listed as activators | 410,000 tested, 0.2% active | AID 624263; active = well fitted activation curve with a large enough effect; inconclusive = small, poorly fitted or top-dose-only effect; cell line not stated here; note: potency is the fitted concentration of half-maximal effect; % of control where 0% means no effect; nearly all actives have a fitted effect of over 65% in size
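PINK1 protein, normally rapidly degraded, was detected by immunofluorescence after 24 hour compound treatment of a stable cell line. Titration data (5 concentrations) came from laser-scanning cytometry, with CCCP-treated wells as controls.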
IL1B secr inh = inhibitors of inflammasome signaling (IL-1 beta secretion). THP-1 LPS/ATP IL-1B secretion, AlphaLISA, 16 h; stronger effect = lower value. activity change, % at 57.5 µM. 360,000 tested, 4.7% active; in the data active = activity change below about -50%; inconclusive = mostly about -30% to -49%; note: % is set by controls: 0 for no effect and ±100 for the full control effect
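THP-1 cells pretreated 1 hr with compounds (up to 57.5 uM final), then stimulated with LPS (250 ng/mL final) plus ATP (1.25 mM final); secreted IL-1B measured by AlphaLISA after 16 hr, decreased signal indicating inhibition.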
ATXN2 expr inh = ATXN2 expression inhibition | 360,000 tested, 0.72% active | HEK-293 ATXN2-luciferase reporter, luminescence, 24 h | Potency, µM (highest dose often 57 µM), without a hit: top-dose activity change, negative = inhibition, hits mostly inhibitors | AID 1745845; note: potency is the fitted concentration of half-maximal effect; % is set by controls: 0 for no effect and ±100 for the full control effect; nearly all actives have a fitted effect of over 55% in size
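qHTS (up to 57 uM final) was run with 24 h compound exposure of reporter cells at 37 °C. Each well was multiplexed: SteadyGlo luminescence measured ATXN2-luciferase expression after a fluorogenic Gly-Phe-AFC viability readout (25 uM final).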
MCF10A rerep = induces DNA re-replication in MCF 10a normal breast cells | MCF 10A DNA re-replication, Hoechst nuclear intensity, 48 h | Potency, µM (titrated, usually from 46.1 µM), for inactives: top-dose activity, positive = re-replication, usual class: activators | 350,000 tested, 2.9% active; note: potency is the fitted concentration of half-maximal effect; % of control where 0% means no effect; nearly all actives have a fitted effect of over 50% in size
SW480 rereplic = induces DNA re-replication in SW480 colon adenocarcinoma cells | 340,000 tested, 1.8% active | AID 624297 | Potency, µM (doses to about 46.1 µM), for inactives: at the top dose re-replication activation, most hits filed as activators | SW480 DNA re-replication, Hoechst DNA content imaging, 48 h; note: potency is the fitted concentration of half-maximal effect; % of control where 0% means no effect; nearly all actives have a fitted effect of over 55% in size
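First, 250 cells per well were seeded. Next, compound or vehicle (23 nL) was pinned in, plates sat 48 hr at 37 C. Finally Hoechst was added for 40 min before fluorescence scanning.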
ATXN viability = viability counter-screen for ATXN expression inhibitors; 400,000 tested, 0.49% active; Potency, µM (titrated, usually from 56.7 µM), most hits filed as cytotoxic; S2 cells (HEK-293 line with an ATXN2-luciferase reporter) viability, CellTiter-Fluor protease fluorescence, 24 h; note: potency is the fitted concentration of half-maximal effect; nearly all actives have a fitted effect of over 40% in size
* marks the source's active call; other numbers are inactive results; i = inactive; u = inconclusive; x = not tested or not shown; [ ] = dose if it differs, or a comment. This is a sample that favours compounds with a hit; in the whole collection about 7.1% have one here. Unless noted, calls come from the whole dose curve; as a rule, active = well fitted curve in the direction sought with a large enough effect; inconclusive = small, poorly fitted or top-dose-only effect, or another doubt; inactive = no such curve, though single readings can be large; an effect the other way counts as inactive or inconclusive.

SMILES	PINK1 modulator	IL1B secr inh	ATXN2 expr inh	MCF10A rerep	SW480 rereplic	ATXN viability
CCN(CC)CCNC(=S)Nc1ccc2nc(N3CCN(C)CC3)cc(C)c2c1	1.7%	-50.8*	-18.2%	u	u	u
O=C(Nc1ccncc1)c1cccc2ccccc12	-0.5%	x	-5.4%	-4.3%	18.4µM*	i
CCOc1cc(Cl)c(NC(=O)CC)cc1OCC	3.3%	-5.2	2.3%	-1.4%	18.4µM*	i
Oc1ccccc1Nc1nc(NCc2ccco2)c2ccccc2n1	23.0%	-63.5*	x	u	0.4%	i
O=C(N/N=C/c1ccco1)c1cc(-c2ccccc2)n[nH]1	-1.2%	-2.8	-16.6%	-18.4%	2.3%[9.22 µM]	i
CN(C(=O)c1cccc(NC(=O)Cc2ccc(NC(=O)C3CCN(C(=O)c4ccccc4)CC3)cc2)c1)C1CCCC1	0.5%	3.7	0.0%	14.2%	-5.0%	i
CC1CCCN(CCCNC(=O)c2coc3nc4ccccc4nc23)C1 (centres undefined)	-3.6%	19.3	-4.9%	21.4%	-4.5%	i
CCCCNC(=O)COC(=O)c1c2c(nc3ccccc13)/C(=C\c1cccs1)CC2	3.4%	-12.1	2.1%	u	u	x
CCCCCCC[C@@H](C/C=C/CCC(=O)O)OC	-1.2%	45.3	-10.4%	12.2%	4.7%	u
COc1ccc(CN(CC(=O)NC2CCCC2)C(=O)c2ccc(-c3ccccc3)[nH]2)cc1	0.2%	-67.9*	-17.3%	1.7%	3.0%	i
CC(=O)N1CCCc2cc(S(=O)(=O)N(C)CC(=O)Nc3cccc(C)c3C)ccc21	-1.9%	x	-13.3%	x	x	i
O=c1c(C(c2ccc(Br)cc2)c2c(O)nc3n(c2=O)CCS3)c(O)nc2n1CCS2	0.5%	-68.6*	1.9%	0.7%	0.7%	u
CCCCn1c(SCC(=O)c2ccccc2)nc2sc3c(c2c1=O)CCCC3	1.1%	x	1.4%	x	x	i
O=C(Nc1ccc(-c2nc3ccccc3[nH]2)cc1)c1ccco1	0.1%	-14.7	85.6%	6.5%	0.2%	i
CCOC(=O)N1CCC(N2Cc3cccc(C(=O)Nc4ccc(F)cc4)c3C2=O)CC1	0.0%	1.0	-7.7%	3.6%	5.5%	i
CCCCCCCCSc1nnc(/N=C/N(C)C)s1	0.7%	16.0	0.1%	16.6%	u	i
O=[N+]([O-])c1c(NCCCO)cc(Sc2nc3ccccc3s2)c2nonc12	17.0%[38.3 µM]	u	u	u	u	25.1µM*
Cc1cccn2c(=O)c3cc(C(=O)NC4CCCCC4)c(=N)n(Cc4ccccc4)c3nc12	u	-86.4*	-9.8%	2.06µM*	2.31µM*	i
Cc1ccc(S(=O)(=O)N(CC2CO2)c2cccc([N+](=O)[O-])c2)cc1 (centres undefined)	0.3%	-14.0	-1.1%	u	18.4µM*	i
CCc1ccc(NC(=O)CSc2nc3c(c(=O)[nH]2)CN(Cc2ccc(C)cc2)CC3)cc1	-1.5%	x	9.4%	x	x	i
CCOC(=O)C1=C(CN2CCCCC2)NC(=O)NC1c1cc(C)ccc1C (centres undefined)	-1.8%	4.3	-7.2%	5.0%	-0.6%	i
CCCCN(CCCC)CCNC(=O)c1cc(=O)[nH]c2ccc(S(=O)(=O)N3CCCCCC3)cc12	0.0%	x	x	x	x	x
O=C(N/N=C/c1sc2ccccc2c1O)c1ccccc1	1.3%	51.3	u	u	2.59µM*	i
CCOc1ccc2ccccc2c1C(=O)N1CCN(c2ccccc2)CC1	3.4%[38.3 µM]	21.5	-20.8%	13µM*	u	u
CC(C)CNC(=O)COC(=O)c1c2c(nc3ccccc13)/C(=C/c1cccs1)CC2	1.4%	4.2	34.8%	3.26µM*	3.66µM*	x
SMILES	PINK1 modulator	IL1B secr inh	ATXN2 expr inh	MCF10A rerep	SW480 rereplic	ATXN viability
CN(C(=O)/C=C/c1ccc(F)cc1)C1CCCCC1	-0.8%	u	10.7%	-28.8%	u	i
CCN(Cc1ccccc1)c1ccc(/C=N/N=C(N)N)cc1	-1.5%	-99.7*	u	u	u	u
C/C(=N\Nc1cc(N2CCOCC2)nc(C)n1)c1cccc([N+](=O)[O-])c1	4.3%	-16.3	u	-14.4%	-69.0%	i
COC(=O)C1=C(C(=O)OC)C(C(=O)OC)C(C(=O)OC)C(C(=O)OC)(C(=O)OC)C(C(=O)OC)=C1C(=O)OC (centres undefined)	-6.9%	-99.7*	u	u	u	33.6µM*
COc1ccc(-n2nc3c(N4CCC(C(=O)NCc5ccccc5C)CC4)nnc(C)c3c2C)cc1	-1.4%	-94.7*	-5.0%	u	u	i
O=C(Cc1ccccc1)NCC(=O)OCC(=O)c1ccc2ccccc2c1	0.9%	x	x	x	x	x
Cc1cc2c(c(-c3cnccn3)c1)OC(CNC(=O)c1c(F)cccc1Cl)C2 (centres undefined)	1.8%	x	x	x	x	i
COCCCNC(=O)CSc1nc2nc(C)c(Cc3ccccc3Cl)c(C)n2n1	1.2%	x	5.4%	x	x	i
COc1ccccc1CNCC(O)(c1ccc(F)cc1)c1ccc(F)cc1	8.8%	-25.6	x	0.7%	-10.3%	u
C=C1C(=O)[C@]23C[C@H]1CCC2[C@@]1(C)C(C[C@@H]3O)[C@](C)(C(=O)O)C[C@H](O)[C@@H]1O (some centres undefined)	-0.3%	1.1	2.6%	x	x	i
Cc1ccc(NC(=O)c2ccc(NCCCN3CCC(C)CC3)c([N+](=O)[O-])c2)cc1F	u	u	-1.0%	19.0%	u	i
COc1cc(NC(=O)c2ccccc2F)c(OC)cc1NC(=O)CN1CCCCC1	0.6%	-57.5*	-8.4%	u	-18.2%	i
O=C(NCCc1ccc(Cl)cc1)c1ccc2nc(N3CCOCC3)sc2c1	4.8%	9.5	-12.6%	20.6µM*	4.0%	i
CCc1cccc(CC)c1NC(=O)c1c(C)oc2ccc(O)c(CN3CCCC3)c12	-0.6%	x	-24.8%	x	x	15.8µM*
Cc1nn(C)c(C(=O)Sc2cccc(Cl)c2)c1[N+](=O)[O-]	4.4%	-10.8	15.5%	18.4µM*	u	i
Cc1ccccc1NC(=O)/C=C/c1cccs1	-0.1%	-25.3	48.7%	-3.0%	-13.3%	i
Cc1ccc(O)c(C(=O)C=Cc2ccccc2)c1	-7.2%	-101.1*	0.5%	u	u	i
CC(=O)c1ccc(-c2cc(F)cc3c2OC(CNC(=O)Cc2cn4ccsc4n2)C3)s1 (centres undefined)	-0.2%	x	x	x	x	i

Source: PubChem BioAssay (National Center for Advancing Translational Sciences (NCATS))
